The text below walks through data of PubChem BioAssay AID760 (NMMLSC, 2007).

Out of some 190,000 compounds screened, about 360 (0.19%) were called active. About 2% were inconclusive and are not listed.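 Rule for the calls: active = GTP binding activity at least 20 points away from 100%, either lowered or raised; inconclusive = signal likely due to the compound's own green fluorescence; inactive = the rest.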 Shown is part of a subset that was picked to be rich in actives.

This assay deals with Ras-related protein Rab-2A (Canis lupus familiaris) (UniProt P61105). The assay is described as follows: Rab2 wt fluorescent GTP binding changes, either direction – biochemical, dog, bead-based flow cytometry, multiplex, primary screen (AID 760).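 Note: 0% = beads with excess unlabeled GTP and 100% = no-compound control corrected for plate trend.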 The conditions noted are these: GST-Rab2 wt beads, Bodipy-GTP binding, at 10 µM. On the technique in general: In flow cytometry, cells or beads pass a laser one at a time.
On to `COc1ccc(C2CC(c3cccs3)Nc3nnnn32)cc1` (stereo not given), for which the GTP binding activity was 98% (inactive).

With `Cc1ccc(-c2nn(-c3cccc(F)c3)cc2CNCCc2ccncc2)o1`, the GTP binding activity was 101% (inactive).

Regarding `Cc1ccccc1CC1(CO)CCCN(Cc2ccc3c(c2)OCCO3)C1` (stereo not given), the GTP binding activity is 99% (inactive).

Regarding `Cc1cc(C(=O)N/N=C/c2ccccc2[N+](=O)[O-])c(C)o1`, the GTP binding activity was 95% (inactive).

As for `COC(=O)c1ccc(NC(=S)NN2CCOCC2)cc1`, the GTP binding activity is 99% (inactive).

On to `CN1C(=O)/C(=C\c2ccc(-c3ccccc3)o2)SC1=S`, for which the GTP binding activity is 88% (inactive).

Consider `CCCC(=O)OCC(=O)Nc1cc(Cl)ccc1[N+](=O)[O-]`, for which the GTP binding activity was 92% (inactive).

With `COc1ccc(CN2CCC(c3nc4ccc(Cl)cc4[nH]3)CC2)cc1`, the GTP binding activity was 96% (inactive).

On to `CCNC(=O)COC(=O)/C=C/c1c(C)nn(Cc2cccc(OC)c2)c1Cl`, for which the GTP binding activity was 95% (inactive).

In the case of `O=C(/C=C\c1cn(-c2ccccc2)nc1-c1cccs1)N1CCOCC1`, the GTP binding activity was 104% (inactive).

Take `CN(C)c1nc(-c2cccnc2)nc(-c2ccc(Cl)cc2)c1C#N`: the GTP binding activity is 98% (inactive).

As for `Cc1ccc(CSc2nc3[nH]ncc3c(=O)[nH]2)cc1`, the GTP binding activity is 79% (active).

`Cc1ccc(CSCC(N)C(=O)O)cc1` (stereo not given): the GTP binding activity is 97% (inactive).

Turning to `C/C=C/C=C/C(=O)OCC(=O)Nc1ccc(Cl)cc1`, the GTP binding activity was 93% (inactive).

With `O=C(NCc1ccccc1Cl)C1CCN(S(=O)(=O)N2CCOCC2)CC1`, the GTP binding activity was 104% (inactive).

Regarding `O=C(CCc1ccccc1)NCCc1cccs1`, the GTP binding activity is 100% (inactive).

Regarding `CCOC(=O)C1(Cc2ccccc2C(F)(F)F)CCN(C(=O)c2cc(C)n(C)n2)CC1`, the GTP binding activity was 98% (inactive).

As to `COC(=O)c1ccc(/C=N/N2C(C)CCCC2C)cc1` (stereo not given), the GTP binding activity was 100% (inactive).

As to `O=C(O)CCc1nc2cc(Cl)ccc2n(Cc2ccccc2)c1=O`, the GTP binding activity was 98% (inactive).

On to `O=C(COc1cccc2ccccc12)Nc1cc(S(=O)(=O)N2CCOCC2)ccc1N1CCOCC1`, for which the GTP binding activity was 98% (inactive).

Regarding `O=c1/c(=C/c2ccc(CNS(=O)(=O)c3ccccc3)o2)sc2n1CCN=2`, the GTP binding activity is 74% (active).

Turning to `COc1ccc(OC)c(-c2csc(NC(=O)C3=NNC(=O)CC3)n2)c1`, the GTP binding activity is 96% (inactive).

As for `CCOC(=O)C1=C(CN2CCCCCC2)NC(=O)NC1c1cccc([N+](=O)[O-])c1` (stereo not given), the GTP binding activity was 97% (inactive).

For `O=C(COC(=O)C12CC3CC(CC(O)(C3)C1)C2)NC12CC3CC(CC(C3)C1)C2`, the GTP binding activity is 100% (inactive).

In the case of `Cc1ccc(C2=NN(C(=O)COc3ncnc4ccccc34)C(c3ccco3)C2)cc1` (stereo not given), the GTP binding activity is 93% (inactive).

As for `COc1cc(OC)c(C(=O)N2CCCC2)cc1OC`, the GTP binding activity was 98% (inactive).

On to `CCO/C=C1\C(=O)N(c2ccc(OCC)cc2)C(=O)c2ccccc21`, for which the GTP binding activity is 93% (inactive).

`C=CCN1C(=O)C(O)(CC(=O)c2ccccn2)c2ccccc21` (stereo not given): the GTP binding activity is 107% (inactive).

Take `CC1(C)CC(=O)c2ccc(O)cc2O1`: the GTP binding activity is 97% (inactive).

Take `CCOc1ccc(N2C(=O)CN(c3cccc4ccccc34)C2=S)cc1`: the GTP binding activity was 99% (inactive).

Take `CC(C)CCC(C)NC(=O)c1ccc2nccnc2c1` (stereo not given): the GTP binding activity was 97% (inactive).

In the case of `CCOC(=O)c1sc(NC(=O)CSc2nc(O)c(Cc3ccccc3)c(=O)[nH]2)nc1C`, the GTP binding activity is 93% (inactive).

As for `Cc1ccc(SC(CC(=O)c2ccc(C(C)(C)C)cc2)C(=O)O)cc1` (stereo not given), the GTP binding activity is 78% (active).

For the compound `CCOc1ccccc1Nc1ccc(C(=O)O)cc1[N+](=O)[O-]`, the GTP binding activity was 99% (inactive).

On to `S=C(NCc1ccc2c(c1)OCO2)NCc1ccco1`, for which the GTP binding activity is 101% (inactive).

Consider `COc1cc(/C=N/Nc2ccc(C)cc2)cc(Br)c1O`, for which the GTP binding activity is 94% (inactive).

`CC(=O)NC1C(OCc2ccccc2)OC(COC(C)=O)C(OC(C)=O)C1OC(C)=O` (stereo not given): the GTP binding activity is 100% (inactive).

Take `CCOC(=O)c1nc(Nc2ccc(C(=O)OC)cc2)c2ccccc2n1`: the GTP binding activity is 77% (active).

With `C=CCN(CC=C)S(=O)(=O)c1ccc(C(=O)Nc2sc3c(c2C(N)=O)CCCCC3)cc1`, the GTP binding activity is 101% (inactive).

On to `CSCCNCc1cn(-c2ccc(F)cc2F)nc1-c1ccccc1C`, for which the GTP binding activity is 100% (inactive).

For the compound `O=C1NC2(CCCCCC2)C(=O)N1CCS(=O)(=O)Oc1ccccc1`, the GTP binding activity is 96% (inactive).

`N=C1C(c2nc3ccccc3[nH]2)=C(O)CN1NC(=O)c1c[nH]c2ccccc12`: the GTP binding activity is 96% (inactive).

Consider `Cc1noc(C)c1S(=O)(=O)Nc1ccc(C(=O)N2CCN(c3ccc(F)cc3)CC2)cc1`, for which the GTP binding activity is 96% (inactive).

Regarding `Cc1ccc2cc(CN(c3ccc(C)c(C)c3)S(C)(=O)=O)c(=O)[nH]c2c1`, the GTP binding activity was 98% (inactive).

For the compound `Cn1cc(-c2ccccc2)cc(C#N)c1=O`, the GTP binding activity is 98% (inactive).

For the compound `Cc1nn(CC(=O)Nc2ccc(C#N)cc2)c(C)c1[N+](=O)[O-]`, the GTP binding activity was 99% (inactive).

For `CCC(O)C1CCN(Cc2cn(-c3ccc(OC)cc3)nc2-c2cccc(F)c2)CC1` (stereo not given), the GTP binding activity was 102% (inactive).

`NS(=O)(=O)c1ccc(NC(=O)COC(=O)c2ccco2)cc1`: the GTP binding activity is 97% (inactive).

Turning to `COc1ccc(NC(=O)c2cc3nc(-c4ccccc4)cc(C)n3n2)cc1OC`, the GTP binding activity was 84% (inactive).

In the case of `Cc1cc(C)n(-c2nc(C(F)(F)F)nc3ccccc23)n1`, the GTP binding activity is 96% (inactive).
